Hit rate of the full screen: of about 410,000 compounds, about 310 (0.076%) were called active. Inconclusive results (about 2%) are left out. The call rests on the fitted dose curve; in most records, active means well fitted curve in the direction sought with a large enough effect; inconclusive means small, poorly fitted or top-dose-only effect; inactive means flat fitted curve, though single readings scatter. For the sample, actives were picked, then their nearest neighbours and some compounds at random.
molecular target: DNA dC->dU-editing enzyme APOBEC-3G (Homo sapiens) (UniProt Q9HC16); test: qHTS for Inhibitors of Vif-A3G Interactions: qHTS; conditions: HeLa A3G-eYFP + Vif (tagged APOBEC3G with the HIV-1 protein that degrades it), YFP fluorescence, overnight; series mostly up to 46.1 µM; further: nearly all actives have a fitted effect of over 60% in size
Sequence (Q9HC16 whole entry, looked up): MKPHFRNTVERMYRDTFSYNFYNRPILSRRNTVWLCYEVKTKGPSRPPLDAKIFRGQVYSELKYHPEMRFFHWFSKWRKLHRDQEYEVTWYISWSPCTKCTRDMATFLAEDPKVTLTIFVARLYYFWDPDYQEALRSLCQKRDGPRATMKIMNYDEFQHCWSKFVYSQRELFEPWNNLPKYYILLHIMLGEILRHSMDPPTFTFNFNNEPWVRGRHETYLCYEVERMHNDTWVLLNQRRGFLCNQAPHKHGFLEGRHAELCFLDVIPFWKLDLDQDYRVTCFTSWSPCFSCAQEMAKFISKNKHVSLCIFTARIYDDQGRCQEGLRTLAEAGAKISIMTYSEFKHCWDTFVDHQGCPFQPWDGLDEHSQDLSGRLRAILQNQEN
Source text: The recent discovery and characterization of host restriction factors, which provide a potent defense to invading retroviruses, has provided new targets for antiviral drug development. APOBEC3G (A3G) and APOBEC3F (A3F) are potent cytidine deaminases that block HIV-1 replication; HIV-1 expresses the Vif protein, which counteracts A3G and A3F by binding to them and inducing their proteasomal degradation. The Vif-A3G and Vif-A3F interactions provide two potential targets for development of small molecules which can interfere with the ability of Vif to degrade A3G or A3F. […] To identify inhibitors that can interfere with Vif mediated degradation of A3G and A3F, we have developed Hela cell lines that stably express A3G or A3F tagged with eYFP at the C-terminal end (A3G-eYFP or A3F-eYFP, respectively) and Vif. In the absence of an inhibitor, Vif induces degradation of A3G-eYFP and A3F-eYFP, and the cells are not fluorescent. In the presence of an inhibitor, it is expected that Vif will be unable to degrade A3G-eYFP and/or A3F-eYFP, resulting in an increase in yellow fluorescence. In this assays Vif A3G was screened against the Molecular Library Small Molecule Repository (MLSMR). NIH Chemical Genomics Center [NCGC] NIH Molecular Libraries Probe Centers Network [MLPCN] MLPCN Grant: MH093245 Assay Submitter (PI): Vinay Pathak, National Cancer Institute
5 uL of 700 cells/well of A3G-YFP cells are dispensed into black, clear bottom plates. The plates are incubated overnight at 37 deg C. 23 nL of compounds are added by pintool. The plates are incubated overnight at 37 deg C and then read on the TTP Acumen (Ex 488/ Em 500-530).
Potency means the concentration at half of the fitted maximal effect.

Potency, inactive:
Cc1ccccc1NC(=O)COc1cccc2c1CCNC2=O, C=CCOc1cccc(C2NC(=O)c3ccccc3O2)c1 (configuration not stated), CN(C)C1=C2C=CC=CC2/C(=C2/C=Cc3ccccc32)C=C1 (configuration not stated), CN(N=O)c1ccc(C=C2c3ccccc3-c3ccccc32)cc1, CCCNC(=O)C1CCN(c2nc3ccc(C)cc3[nH]2)CC1, CC(C)(C)NC(=O)CSc1nc(-c2ccc(F)cc2)cc(C(F)(F)F)n1, CC(C)c1ccc(NC(=O)Cn2c3ncccc3c(=O)n2-c2ccccc2)cc1, COc1ccc2[nH]c3c(c2c1)CCN(C(=O)CCC1CCCC1)C3c1ccc(F)cc1 (configuration not stated), CC(NC(=O)c1cc2c(=O)n3ccccc3nc2n(C(C)C)c1=N)c1ccccc1 (configuration not stated), COc1ccc(S(=O)(=O)NCC(c2ccc(N(C)C)cc2)N2CCc3ccccc32)cc1OC (configuration not stated), Cc1ncc(CO)c(/C=N/NC(=O)c2cccc(S(=O)(=O)N3CCCC3)c2)c1O, O=C(Nc1ccc([N+](=O)[O-])cc1)c1cnn2c1NC(=C1CC1)C=C2C(F)F, CCOc1ccccc1C(=O)NCc1ccc2c(c1)CCN2C(=O)c1ccc(F)cc1, COc1ccc(/C=C/c2ccccn2)cc1OC, COc1cc2nc(C#Cc3nc4cc(OC)c(OC)cc4[nH]3)[nH]c2cc1OC, Cc1ccccc1NC(=O)Cn1c(=O)n(Cc2ccco2)c(=O)c2ccc(C(=O)NC3CCCC3)cc21, C/C=C/NNC(=O)Cc1ccc(OC)cc1, O=C(Nc1cc(C(F)(F)F)ccc1Cl)c1cc2nc(-c3ccc4c(c3)OCO4)cc(C(F)(F)F)n2n1, CCOC(=O)C1CCC(CN(Cc2ccc(OC)cc2)S(=O)(=O)c2ccc(F)c(C(=O)Nc3cc(C)ccc3C)c2)CC1 (configuration not stated), CC1CC1C(=O)OCC(=O)Nc1cccc(F)c1 (configuration not stated), CCc1nnc(SCc2c(F)cccc2Cl)c2cc3sccc3n12, CCOc1ccccc1NC(=O)Cn1c(=O)n(-c2cccc(C)c2)c(=O)c2c1c1cc(OC)ccc1n2C, Cc1cc(Cl)ccc1OCC(=O)N(Cc1ccc(N(C)C)cc1)C1CCS(=O)(=O)C1 (configuration not stated), CO[C@H]1O[C@@H]2O[C@@]3(C)CC[C@@H]4[C@@H](C)CC[C@@H]([C@H]1C)[C@@]24OO3, Cc1cccc(N2CCN(S(=O)(=O)c3ccc4[nH]c5c(c4c3)CCCCC5)CC2)c1C

Potency, active:
COc1cccc(/C=N/NC(=O)c2[nH]nc3c2CCc2ccccc2-3)c1O 8.91 µM, CCn1c(/C=C/c2ccc([N+](=O)[O-])o2)nc2ccccc2c1=O 3.98 µM
